High-throughput results (PubChem)
A selection: hits, their analogues and other compounds. The true share with any hit is near 3%.
Nrf2 inh = Nrf2 qHTS screen for inhibitors. A549 ARE-Fluc reporter, luciferase luminescence, 18-24 h. Potency, µM (series often up to 46 µM), usual class: inhibitors. hit rate 2.1% among 360,000. AID 504444, 2011; note: nearly all actives have a fitted effect of over 60% in size
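Nrf2 activity is the BugLite luminescence, read 15 min after reagent at room temperature, following CellTiter-Fluor cytotoxicity readout (30 min, 37C). Compound titrations were applied for 18-24 h to 5000 A549 ARE_Fluc cells/well in 5% FBS OPTI-MEM.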
Nrf2 activator = qHTS of Nrf2 Activators; Potency, µM (highest dose often 46.1 µM), most hits filed as activators; AREc32 ARE-luciferase reporter (MCF7-derived line), luminescence, 24 h; hit rate 0.31% among 410,000; note: nearly all actives have a fitted effect of over 65% in size
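Quantitative high-throughput format: AREc32 reporter cells, 1000 per well, received compound by pin transfer and were incubated 24 hr at 37 deg C, 5% CO2, before Steady-Glo luminescence detection.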
TrxR1 substrate = qHTS Assay for Substrates of Mammalian Selenoprotein Thioredoxin Reductase 1 (TrxR1): qHTS; purified TrxR1 substrate turnover, NADPH consumption readout; Potency, µM (series often up to 114 µM); hit rate 0.01% among 390,000; AID 588456, 2011; note: nearly all actives have a fitted effect of over 50% in size
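Rat TrxR1, dispensed at 90 nM, was prereduced with 400 uM NADPH (final) for 5 min at ~22 deg C, then incubated with compound 15 min before 400 uM selenite. A first-read NADPH fluorescence drop versus no-compound background flagged substrates.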
rTrxR1 inhibitor = qHTS Assay for Inhibitors of Mammalian Selenoprotein Thioredoxin Reductase 1 (TrxR1): qHTS; Thioredoxin reductase 1, cytoplasmic (Rattus norvegicus), O89049; recombinant rTrxR1, NADPH fluorescence consumption, selenite substrate; Potency, µM (doses to about 114 µM), usual class: inhibitors; hit rate 1% among 390,000; note: nearly all actives have a fitted effect of over 65% in size
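Rat TrxR1 (90 nM in the dispensed reagent) was pre-reduced with 400 uM NADPH for 5 min at room temperature, then incubated with compound for 15 min. After 400 uM selenite was added, NADPH fluorescence (Ex 340/Em 450 nm) was followed for 8 min.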
A549 viability = Nrf2 qHTS screen for inhibitors: counterscreen for cytotoxicity | A549 ARE-Fluc cells, CellTiter-Fluor viability, 18-24 h | Potency, µM (series often up to 46 µM), actives largely listed as inhibitors | hit rate 0.16% among 390,000 | AID 504648, 2011
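A549 ARE_Fluc cells in 5% FBS OPTI-MEM were exposed to compounds in concentration-response for 18-24 h at 37 deg C. Viability was read by CellTiter-Fluor fluorescence (Ex 405/Em 525) after 30 min, before the luciferase read.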
GALK inhibitor = qHTS Assay for Inhibitors of Human Galactokinase (GALK) | P51570 | Purified GALK, Kinase-Glo residual ATP luminescence | Potency, µM (series often up to 57.5 µM), usual class: inhibitors | hit rate 0.007% among 270,000 | AID 1868, 2009
Target sequence (P51570 whole entry, looked up): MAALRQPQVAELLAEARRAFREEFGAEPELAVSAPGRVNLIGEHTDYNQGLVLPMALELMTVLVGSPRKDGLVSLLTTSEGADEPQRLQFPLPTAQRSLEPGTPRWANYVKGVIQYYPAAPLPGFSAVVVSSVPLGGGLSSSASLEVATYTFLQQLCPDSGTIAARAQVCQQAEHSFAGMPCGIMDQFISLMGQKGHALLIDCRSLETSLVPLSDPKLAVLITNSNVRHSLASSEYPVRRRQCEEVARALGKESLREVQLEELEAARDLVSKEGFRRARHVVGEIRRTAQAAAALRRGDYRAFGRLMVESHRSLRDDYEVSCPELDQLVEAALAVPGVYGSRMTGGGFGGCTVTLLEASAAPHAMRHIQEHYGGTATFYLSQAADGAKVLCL
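Kinase-Glo Plus luminescence measured ATP left after a 1 h room-temperature reaction. The reaction used 5 nM GALK, 100 uM galactose and 35 uM ATP at pH 8.0 (20 mM HEPES, 5 mM MgCl2, 60 mM NaCl, 1 mM DTT, 0.01% BSA).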
Numbers stand for hits; i = inactive; ? = inconclusive; nt = no result given; [ ] = remark or other dose. Calls come from the whole dose curve; as a rule, active = well fitted curve in the direction sought with a large enough effect; inconclusive = small, poorly fitted or top-dose-only effect, or another doubt; inactive = no such curve, though single readings can be large; an effect the other way counts as inactive or inconclusive.

SMILES	Nrf2 inh	Nrf2 activator	TrxR1 substrate	rTrxR1 inhibitor	A549 viability	GALK inhibitor
CN(C)C(=O)CSc1ccccc1C(=O)OCC(=O)NC1CC1	i	i	i	i	i	nt
CCN(CC)c1ccc(/C=N/NC(=S)NC)c(O)c1	i	i	i	i	i	i
COC(=O)Cn1c(C)nc([N+](=O)[O-])c1Br	i	i	i	16µM	i	i
CCS(=O)(=O)c1oc(-c2ccc(F)cc2)nc1S(=O)(=O)c1ccccc1	?	?	i	0.5µM	?	nt
O=C(CCN1CCC(c2ccccc2)C1)c1ccccc1 (stereo not given)	nt	i	i[2.29 µM]	?	i	i
N#CC(c1ccc(Cl)cc1)c1ccc2c(C(F)(F)F)cc(C(F)(F)F)nc2n1 (stereo not given)	1.46µM	i	i	i	5.8µM	i
Cc1ccccc1N(C)C1=N[S+](=O)([O-])c2ccccc21	i	nt	nt	nt	i	nt
CCCOc1ccccc1C(=O)N1CCCCC1CCN1CCOCC1 (stereo not given)	i	i	i	i	i	nt
CCCCSCCCNC(=O)c1cn(C)c2ccc(S(=O)(=O)N3CCCCCC3)cc2c1=O	i	i	i	i	i	nt
COC(=O)c1sccc1NC(=O)c1cccc(F)c1	i	10µM	i	i	i	nt
CN(C)c1ccc(C2CC(c3cccc(NS(C)(=O)=O)c3)=NN2C(=O)c2ccccc2)cc1 (stereo not given)	23.1µM	i	i	i	?	i
Cn1c(=O)c2cn(Cc3ccc(Cl)cc3)cc2n(C)c1=O	12µM	i	i	?	i	i
O=C1C2C3C=CC(CNS(=O)(=O)c4ccccc4)(O3)C2C(=O)N1c1ccc(Cl)cc1 (stereo not given)	i	i	i	10µM	i	nt
Cc1cc(C)n(-c2nc(C)c(C)c(=O)n2CC(=O)Nc2ccc([N+](=O)[O-])cc2)n1	nt	i	i	i	i	nt
O=C1C=CC2(C=C1)O[C@H](Cc1ccccc1)[C@@H](Cc1ccccc1)O2	?	i	i[11.4 µM]	0.891µM	?	nt
O=C(NC1CCCCC1)c1ccc(CSc2nc3ccncc3n2Cc2ccccc2)cc1	?	i	i	i	i	nt
CC(OC(=O)c1ccncc1)C(=O)Nc1cccc([N+](=O)[O-])c1 (stereo not given)	i	i	i	i	i	i
CC(C)CCSc1cc(NCCO)c([N+](=O)[O-])c2nonc12	i	i	i	3.5µM	i	i
COc1ccccc1N1CCN(S(=O)(=O)CCNC(=O)COc2ccccc2F)CC1	nt	i	i	i	i	nt
CC(=O)c1c(C)[nH]c(C(=O)Nc2cccc(C#N)c2)c1C	?	i	i	i	i	i
CCOC(=O)CSc1nc2cc(OC)c(OC)cc2cc1C#N	i	nt	i	i	i	nt
Cc1ccc(NS(=O)(=O)c2ccc(-c3cc(C)no3)cc2)c(Br)c1	23µM	i	i	i	i	nt
CCc1cc2c(cc3c(=O)n(CCCC(=O)NCc4cccc(Br)c4)ncn32)s1	i	i	i	i	i	nt
CCOC(=O)c1cnc2cc(C(F)(F)F)ccc2c1N1CCN(c2ccc(F)cc2)CC1	i	i	i	i[11.4 µM]	i	nt
Cc1nn(-c2ccc3ccccc3c2)c(=O)c2ccccc12	?	?	i	i	i	i
CCCn1c(SCC(=O)c2ccc3c(c2)OCCO3)n[nH]c1=O	i	i	i	i	i	i
Cc1[nH]c2ccccc2c1C1C(c2ccccc2)=NN=C(C(C)C)N1O (stereo not given)	i	i	i	44.7µM	i	i
CCN(C(=O)C(C)N1C(=O)/C(=C/c2ccco2)SC1=S)C1CCS(=O)(=O)C1 (stereo not given)	?	i	i	i	14.6µM	i
N#CC(C#N)=C1C=CC=CN1/C(=C\c1ccco1)C(=O)c1ccc(-c2ccccc2)cc1	?	i[9.22 µM]	i	7.1µM	?	i
Cn1c2ccccc2c(=O)c2ccc(NCc3ccc4c(c3)OCO4)cc21	26µM	i	i	i	i	nt
